Assay outcomes deposited in PubChem by National Center for Advancing Translational Sciences (NCATS).
Most compounds without a hit are left out; they make up all but 6.2% or so of the library.
RORg inh: ROR gamma (mouse) transcription inhibition; P51450; Drosophila S2 Gal4-RORgamma UAS-luciferase reporter, 20 h; Potency, µM (doses to about 53.6 µM), without a hit: at the highest dose activity change, negative = inhibition, hits mostly inhibitors; 5.4% of 310,000 active; AID 2551; further: nearly all actives have a fitted effect of over 60% in size
Target sequence (P51450 whole entry, looked up, the tested form may be a part): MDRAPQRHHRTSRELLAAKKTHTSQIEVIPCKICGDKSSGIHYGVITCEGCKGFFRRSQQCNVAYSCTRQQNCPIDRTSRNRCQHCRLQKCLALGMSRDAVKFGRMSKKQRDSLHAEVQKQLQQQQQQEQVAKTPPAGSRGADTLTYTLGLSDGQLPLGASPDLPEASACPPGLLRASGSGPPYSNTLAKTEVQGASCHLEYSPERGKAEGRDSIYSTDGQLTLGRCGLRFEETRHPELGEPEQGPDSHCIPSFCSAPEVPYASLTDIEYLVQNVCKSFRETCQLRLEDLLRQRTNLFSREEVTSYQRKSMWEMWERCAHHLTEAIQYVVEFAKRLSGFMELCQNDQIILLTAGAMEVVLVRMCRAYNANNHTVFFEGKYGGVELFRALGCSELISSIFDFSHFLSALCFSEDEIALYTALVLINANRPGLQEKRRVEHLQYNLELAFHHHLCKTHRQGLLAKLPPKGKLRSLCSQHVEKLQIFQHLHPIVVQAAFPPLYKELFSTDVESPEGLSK
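Drosophila S2 cells stably expressing Gal4-DBD/mouse RORγ fusion under metallothionein promoter plus UAS-luciferase; compound 1 h, then 700 uM CuSO4 induction for 20 h at ambient temperature; inhibition read as reduced luminescence.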
KinaseGlo FLuc: Kinase-Glo luciferase inhibition (counter-screen); Q27757; Kinase-Glo luciferase, ATP luminescence, 8 min; Potency, µM (top dose mostly 38.3 µM), inactives show at the highest dose activity change, negative = inhibition, hits mostly inhibitors; 0.28% of 200,000 active; further: nearly all actives have a fitted effect of over 60% in size
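Luminescence was the read-out, taken after 8-minute incubation at ambient temperature. Luciferase turned over luciferin with 10 uM ATP in imidazole pH 7.2 buffer containing KCl, MgCl2, Tween 20 and BSA.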
Gal4-VP16 FLuc: counter-screen for ROR gamma inhibitors: Gal4-VP16 reporter. Drosophila S2 Gal4-VP16 UAS-luciferase, luminescence, 20 h. Potency, µM (titrated, usually from 53.6 µM), without a hit: at the highest dose activity, negative = inhibition, most hits filed as inhibitors. 3.5% of 310,000 active. AID 2546;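 further: Gal4-VP16 expression switched on by copper sulfate through the metallothionein promoter; nearly all actives have a fitted effect of over 50% in size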
Active calls of the source: *; ? = inconclusive; nt = not tested or not shown; ! = a repeat was not active; [ ] = another dose, or the depositor's remark. The call rests on the fitted dose curve; in most records, active means well fitted curve in the direction sought with a large enough effect; inconclusive means small, poorly fitted or top-dose-only effect, or another doubt; inactive means no such curve, though single readings can be large; an effect the other way counts as inactive or inconclusive. On the % scale 0 is the no-effect control and ±100 the full control effect; potency means the concentration at half of the fitted maximal effect.

SMILES	RORg inh	KinaseGlo FLuc	Gal4-VP16 FLuc
CCCOc1ccc(C(=O)CCN2CCCCC2)cc1	?	-7%	14µM*
Cc1cc(Cl)n2ncc(-c3ccccc3)c2n1	16µM*	nt	?
COc1cccc(NC(=S)N2CCc3cc(OC)c(OC)cc3C2)c1	-44%	nt	-2%
CCCc1nn2c(=O)cc(CSCC(=O)Nc3ccc(C)cc3)nc2s1	3%	nt	-5%
CC(=O)OC1CC(OC(C)=O)[C@]2(C)C(CC(OC(C)=O)[C@@]3(C)C4=CC(=O)OC(c5ccoc5)[C@]4(C)CCC32)C1(C)C (stereo not given in full)	22%	-4%	2%
COc1ccccc1-c1nc(-c2ccccc2)nc(N2CCN(C)CC2)c1C#N	14µM*	-1%	-19%
CC1Cc2c(-c3ccccc3)nc3c(c2CO1)CN(CCOc1ccccc1)CC3 (stereo not given)	5%[10 µM]	nt	-2%[10 µM]
O=C(/C=C\c1ccccc1)c1ccccc1O	17%[10 µM]	nt	26%[10 µM]
COc1ccc(/C=C/CN2CCC(n3nccc3NC(=O)C3CC3)CC2)cc1	-18%	nt	-4%
NC(=O)c1nsc(C(=O)N(c2cccc(F)c2)C(C(=O)NCC2CCCO2)c2c[nH]c3ccccc23)c1N (stereo not given)	8%	nt	0%
CC(C)C(=O)N(c1cc2sc(=O)oc2c2ccccc12)S(=O)(=O)c1cccs1	22µM*	18%	?
O=S(=O)(c1ccccc1)N1CCN(C(=S)Nc2ccc(Br)cc2)CC1	-35%	nt	-3%
COCC(=O)N1CCC2(CC1)CCN(c1ccccc1)CC2	1%	-5%	15%
CCN1CCN(Cc2ccc(NC(=O)c3cc(NC(=O)c4cncc(-c5ccc(C#N)cc5)c4)cc(OC)c3)cc2C(F)(F)F)CC1	2.8µM*	nt	3.5µM*
O=C(CN1CCCC1)Nc1ccc(Br)cc1[N+](=O)[O-]	-5%[1.91 µM]	nt	3%
Cn1nnc(NC(=S)NC(=O)c2cccc3ccccc23)n1	1.1µM*	nt	3.5µM*
O=C(Nc1ccc(O)c(-c2nc3ccccc3s2)c1)c1cc(=O)c2ccccc2o1	0%	1%	1%
CN1[C@@H]2CC[C@H]1CC(OC(=O)[C@@H](CO)c1ccccc1)C2 (stereo not given in full)	4%[16.9 µM]	1%[17.1 µM]	-4%[17 µM]
CCN(CC)c1ccc(/C=N/N=C(c2ccccc2)c2ccccc2)c(O)c1	?	-1%	20µM*
C[C@@H](NC(=O)[C@@H]1Cc2ccccc2CN1)C(=O)NCC1CCCO1 (stereo not given in full)	1%	nt	-5%
C[C@H]1Cc2c(-c3ccccc3)nc3c(c2CO1)CN(C(=O)C1CCCCC1)CC3	nt	-3%[7.66 µM]	nt
CC(C)(C)c1cc(-c2csc(Nc3ccccc3)[n+]2Cc2ccc(C(=O)O)cc2)cc(C(C)(C)C)c1O	40%	nt	-24%
CC[C@H](C)[C@H](NC(=O)[C@H](Cc1ccccc1)NC(=O)[C@H](C)NC(=O)[C@H](CC(=O)O)NC(=O)[C@H](CCCCN)NC(=O)[C@H](CO)NC(=O)[C@@H]1CCCN1C(=O)[C@@H]1CCC(=O)N1)C(=O)NCC(=O)N[C@@H](CC(C)C)C(=O)N[C@@H](CCSC)C(N)=O	0%	nt	-7%
CCn1c2ccccc2c2nnc(SCc3ccc(C(=O)OC)o3)nc21	?	0%	13µM*
Cc1ccc(CNS(=O)(=O)c2ccc(CN3C(=O)c4cccnc4C3=O)cc2)o1	-12%	nt	-7%
SMILES	RORg inh	KinaseGlo FLuc	Gal4-VP16 FLuc
NS(=O)(=O)c1ccc(CCNC(=O)CN2CCN(Cc3cccc4ccccc34)CC2)cc1	-3%	nt	0%
C=C(C)Cn1c(-c2ccc(OC)cc2)nc2ccccc21	-40%	-4%	-5%
CCN1CCN(Cc2ccc(NC(=O)c3ccc(C)c(NC(=O)c4cccc5[nH]ccc45)c3)cc2C(F)(F)F)CC1	6.3µM*	nt	-13%
CCOC(=O)C1=C(c2ccccc2)O/C(=C(\C(=O)OC)C(F)(F)F)S1	4%	-2%	-2%
CC(=O)Oc1ccccc1/C=C/c1nc2ccccc2c(=O)o1	8.9µM*	nt	10µM*
S=c1[nH]nc(COc2ccc3c(c2)OCO3)n1-c1ccccc1	3.5µM*	2%	11µM*
O=c1cnc2cnc(Oc3ccccc3)nc2n1C1CC1	-6%	nt	4%
S=c1[nH]nc(-c2cc(-c3ccsc3)n[nH]2)n1-c1cccc2ccccc12	?	2%	-1%
COc1ccc(NS(=O)(=O)c2csc(C(N)=O)c2)cc1	16%	nt	2%
CCOc1cc(CNc2ccc(O)cc2)ccc1OCc1ccc(Cl)cc1Cl	16µM*	5%	?
Cc1cc(C)n(-c2ccccc2[N+](=O)[O-])n1	-17%	-2%	-9%
CSCC[C@@H]1NC(=O)[C@@H](NC(=O)[C@H](CCCNC(=N)N)NC(=O)[C@H](CC(C)C)NC(=O)[C@H](CCSC)NC(=O)[C@H](CC(=O)O)NC(=O)[C@H](Cc2ccccc2)NC(=O)[C@@H](N)CC(=O)O)CSSC[C@@H](C(=O)N[C@@H](Cc2c[nH]c3ccccc23)C(=O)N[C@@H](CCC(N)=O)C(=O)N[C@H](C(=O)O)C(C)C)NC(=O)[C@@H]2CCCN2C(=O)[C@H](CCCNC(=N)N)NC(=O)[C@H](Cc2ccc(O)cc2)NC(=O)[C@H](C(C)C)NC(=O)[C@H](CCCNC(=N)N)NC(=O)CNC(=O)[C@H](CC(C)C)NC1=O	6%	nt	2%
Cc1ccccc1NC(=S)NC(C)CCc1ccccc1 (stereo not given)	4.5µM*	nt	3.5µM*
CCCc1cc(=O)n2c([nH]c3ccccc32)c1C#N	12%	12%	-22%
COc1cc(C(C[N+](=O)[O-])c2c(C)[nH]c3ccccc23)ccc1O (stereo not given)	1%	-1%	25%
COc1ccccc1CN(Cc1nc2ccccc2c(=O)[nH]1)C(=O)Nc1cccc(C)c1	7.1µM*	4%	6%
Cc1nn(-c2ccccc2)c(C)c1/C=N/n1c(-c2ccccc2Br)n[nH]c1=S	?	nt	-9%
CCN(CC)CCCNc1nc(CN2CCOCC2)nc2sc3c(c12)CCC3	-6%	1%	-2%
CCOC(=O)c1sc(NC(=O)C2CCC2)cc1C	-2%	-5%	1%
CCCCCOc1ccc(C(O)C(CN2CCOCC2)c2ccccc2)cc1 (stereo not given)	25%	nt	7%
COc1ccc2[nH]c(N=Nc3ccccc3C)c(O)c2c1	?	3%	12%
CN(C)CCN(C)C(=O)c1ccc(-n2c(=O)c(=O)[nH]c3ccccc32)cc1	nt	-2%	nt
CCN(C(C)=O)c1cccc2ccccc12	8%	0%	0%
COc1cc(C(=O)NC2CCCc3c2cnn3-c2ccccc2F)cc(OC)c1OC (stereo not given)	-36%	nt	5µM*
COc1ccc(C=C2c3ccccc3C(=O)c3ccccc32)cc1O	3%	nt	11%
SMILES	RORg inh	KinaseGlo FLuc	Gal4-VP16 FLuc
Cc1ccc(C)c(OCCCC(C)(C)C(=O)O)c1	-5%	2%	20µM*!
O=C(NNC(=S)NC1CCCCC1)c1cccc(S(=O)(=O)Nc2ccccc2Cl)c1	4µM*	1%	?
CN(c1ccccc1)S(=O)(=O)c1cccc(NC(=O)CSc2nncs2)c1	37%	-4%	22µM*
CCN(CC)CC(=O)N1CCCC(N2CCN(c3cccc(C(F)(F)F)c3)CC2)C1 (stereo not given)	8%	nt	-11%
O=C(CN1CCOC1=O)N1CCCC(N2CCN(c3cccc(C(F)(F)F)c3)CC2)C1 (stereo not given)	-6%	nt	6%
Cc1c(I)c(=O)n(-c2ccccc2)n1C	1%	3%[39.9 µM]	-9%
CCc1cccc(CC)c1NC(=O)CCCSc1nc2ccccc2s1	?	nt	-11%
CC(=O)Oc1cccc(N2C(=O)c3ccc(C(=O)Nc4cccnc4)cc3C2=O)c1	6%	1%	0%
CC(OC(=O)c1ccc([N+](=O)[O-])s1)C(=O)Nc1ncc(Cl)cc1Cl (stereo not given)	-41%	2%	?
Cc1ccc(S(=O)(=O)Nc2ccc(O)c3ncccc23)cc1	2.5µM*	-4%	?
CCCCc1nc2cc(C(=O)N3CCCC(OCCC)C3)ccc2o1 (stereo not given)	16%	nt	18%
CCN(CC(=O)N1CCOCC1)S(=O)(=O)c1ccc(F)cc1	?	nt	-8%
O=C1C2=C(S[C@@H]3O[C@H](CO)[C@@H](O)[C@H](O)[C@H]3O2)C(=O)c2ccccc21	-33%	-8%	-15%
